Inconclusive results are not listed. Values without a mark were called inactive. Activity calls are given as the source filed them. Calls come from the whole dose curve; as a rule, active = well fitted curve in the direction sought with a large enough effect; inconclusive = small, poorly fitted or top-dose-only effect, or another doubt; inactive = no such curve, though single readings can be large; an effect the other way counts as inactive or inconclusive.

In experiment [1] the target is ATP-dependent 6-phosphofructokinase (Trypanosoma brucei brucei) (UniProt O15648). Kind of experiment: qHTS Assay to Find Inhibitors of T. brucei phosphofructokinase: hit validation (AID 492961). Note: % is set by controls: 0 for no effect and ±100 for the full control effect. Summed up:
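Luminescence from ADP-Glo reports ADP generated as T. brucei PFK (1.25 nM) phosphorylates 0.5 mM fructose-6-phosphate using 0.1 mM ATP. Reactions ran 45 min at room temperature, pH 8.0.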

A short description of experiment [2]: qHTS profiling for inhibitors of Plasmodium falciparum proliferation (AID 504749).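 For activity, negative = inhibition: 0% = DMSO vehicle and full inhibition = artemisinin control.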 Note: nearly all actives have a fitted effect of over 60% in size. Note: potency is the fitted concentration of half-maximal effect. As to conditions: P. falciparum in erythrocytes, SYBR Green DNA, 72 h, at 28.7 µM (top of the series). In a few lines: (§1)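 P. falciparum-infected erythrocytes (0.3% parasitemia, 2.5% hematocrit) incubated with compound 72 h at 37 C, 5% CO2. Parasite DNA detected by SYBR Green after lysis, overnight at room temperature; normalised to 0.29 uM artemisinin and DMSO.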

Experiment [3] has as its system CP185. The description is as above. As to conditions: P. falciparum in erythrocytes, SYBR Green DNA, 72 h; series mostly up to 28.7 µM. In a few lines: as §1
The test system of experiment [4] is CP192. Described as above. As to conditions: P. falciparum in erythrocytes, SYBR Green DNA, 72 h; series mostly up to 28.7 µM. Summed up:
as §1

For experiment [5], the system named is CP211. The description is as above. The conditions noted are these: P. falciparum in erythrocytes, SYBR Green DNA, 72 h; series mostly up to 28.7 µM. In a few lines:
as §1

Experiment [6] deals with CP238. Described as above. The conditions noted are these: P. falciparum in erythrocytes, SYBR Green DNA, 72 h; series mostly up to 28.7 µM. In a few lines:
as §1

In experiment [7] the test system is CP252. The description is as above. The conditions noted are these: P. falciparum in erythrocytes, SYBR Green DNA, 72 h; series mostly up to 28.7 µM. Summed up: as §1
Experiment [8] relates to CP262. The experiment is described as above. The conditions noted are these: P. falciparum in erythrocytes, SYBR Green DNA, 72 h; series mostly up to 28.7 µM. In a few lines: as §1
Experiment [9] concerns CP265. The description is as above. As to conditions: P. falciparum in erythrocytes, SYBR Green DNA, 72 h; series mostly up to 28.7 µM. In a few lines:
as §1

Experiment [10] relates to CP269. Described as above. As to conditions: P. falciparum in erythrocytes, SYBR Green DNA, 72 h; series mostly up to 28.7 µM. In a few lines:
as §1

For experiment [11], the system named is CP286. Described as above. The conditions noted are these: P. falciparum in erythrocytes, SYBR Green DNA, 72 h; series mostly up to 28.7 µM. In a few lines: as §1
Experiment [12] relates to CP315. The experiment is described as above. The conditions noted are these: P. falciparum in erythrocytes, SYBR Green DNA, 72 h; series mostly up to 28.7 µM. In a few lines:
as §1

Experiment [13] relates to CP329. The experiment is described as above. As to conditions: P. falciparum in erythrocytes, SYBR Green DNA, 72 h; series mostly up to 28.7 µM. Summed up: as §1
Experiment [14] relates to DFO2036. The experiment is described as above. The conditions noted are these: P. falciparum in erythrocytes, SYBR Green DNA, 72 h; series mostly up to 28.7 µM. Summed up: as §1
Experiment [15] deals with Dd2. The experiment is described as above. The conditions noted are these: P. falciparum in erythrocytes, SYBR Green DNA, 72 h; series mostly up to 28.7 µM. In a few lines:
as §1

For experiment [16], the system named is ECU. The description is as above. The conditions noted are these: P. falciparum in erythrocytes, SYBR Green DNA, 72 h; series mostly up to 28.7 µM. In a few lines: as §1
Experiment [17] has as its system FAB9. Described as above. The conditions noted are these: P. falciparum in erythrocytes, SYBR Green DNA, 72 h; series mostly up to 28.7 µM. In a few lines:
as §1

Experiment [18] concerns JCK. The description is as above. As to conditions: P. falciparum in erythrocytes, SYBR Green DNA, 72 h; series mostly up to 28.7 µM. In a few lines:
as §1

In experiment [19] the test system is N140. The experiment is described as above. As to conditions: P. falciparum in erythrocytes, SYBR Green DNA, 72 h; series mostly up to 28.7 µM. In a few lines: as §1
Experiment [20] addresses Luciferin 4-monooxygenase (Photinus pyralis) (UniProt P08659). Kind of experiment: Biochemical firefly luciferase enzyme assay for NPC (AID 624030). Note: nearly all actives have a fitted effect of over 70% in size. Note: potency is the fitted concentration of half-maximal effect. In a few lines:
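Purified P. pyralis luciferase at 10 nM in 50 mM Tris Acetate (final), luminescence read within 5 minutes of enzyme addition to compounds. Activity normalised to PTC124 versus DMSO; concentration-response curves classed by r2, magnitude and activity.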

Sequence of Luciferin 4-monooxygenase (Photinus pyralis) (P08659 whole entry, looked up): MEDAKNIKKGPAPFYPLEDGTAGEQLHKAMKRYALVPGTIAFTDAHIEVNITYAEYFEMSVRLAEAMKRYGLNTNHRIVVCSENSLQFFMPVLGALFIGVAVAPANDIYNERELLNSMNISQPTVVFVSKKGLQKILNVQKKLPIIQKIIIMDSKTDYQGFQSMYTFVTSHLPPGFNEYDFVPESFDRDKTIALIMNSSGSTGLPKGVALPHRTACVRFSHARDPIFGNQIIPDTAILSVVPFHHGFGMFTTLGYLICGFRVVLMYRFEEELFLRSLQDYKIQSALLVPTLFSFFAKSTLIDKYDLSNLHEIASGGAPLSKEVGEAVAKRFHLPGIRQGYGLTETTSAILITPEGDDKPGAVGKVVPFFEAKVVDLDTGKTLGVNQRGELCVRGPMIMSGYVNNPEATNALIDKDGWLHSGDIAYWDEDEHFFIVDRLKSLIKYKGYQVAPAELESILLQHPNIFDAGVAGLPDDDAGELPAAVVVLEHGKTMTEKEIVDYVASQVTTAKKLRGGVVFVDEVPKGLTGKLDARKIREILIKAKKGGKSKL
Sequence of ATP-dependent 6-phosphofructokinase (Trypanosoma brucei brucei) (O15648 whole entry, looked up): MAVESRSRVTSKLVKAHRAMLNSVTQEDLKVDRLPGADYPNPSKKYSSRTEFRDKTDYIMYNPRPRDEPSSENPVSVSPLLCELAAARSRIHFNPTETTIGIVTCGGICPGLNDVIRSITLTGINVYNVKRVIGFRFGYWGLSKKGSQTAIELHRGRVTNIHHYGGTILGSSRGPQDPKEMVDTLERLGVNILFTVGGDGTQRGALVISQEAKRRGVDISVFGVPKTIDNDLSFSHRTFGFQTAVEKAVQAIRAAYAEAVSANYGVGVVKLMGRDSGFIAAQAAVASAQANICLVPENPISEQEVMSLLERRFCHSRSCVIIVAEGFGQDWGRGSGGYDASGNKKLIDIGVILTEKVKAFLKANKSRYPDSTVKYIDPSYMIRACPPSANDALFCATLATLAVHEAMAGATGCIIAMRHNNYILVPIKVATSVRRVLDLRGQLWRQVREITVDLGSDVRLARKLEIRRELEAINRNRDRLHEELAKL

Turning to `Cc1cnc(NC(=O)C2C(=O)c3ccccc3S(=O)(=O)N2C)s1` (centres undefined), the Potency result in experiment [1], in experiment [3], in experiment [4], in [5], in [6] and in experiment [7] was “inactive” each time. Also, the Potency result in experiment [8], in experiment [9], in experiment [10], in experiment [11], in [12] and in [13] was “inactive” in each case. In addition, the Potency entry in experiment [14], in experiment [15], in experiment [16], in experiment [17], in experiment [18] and in [19] was “inactive” throughout. Moreover, in experiment [2] (parasite line A), the activity, negative = inhibition is -14.2%.
`COc1ccc(C(=O)/C(Br)=C/C(=O)O)cc1`: the Potency entry in experiment [1], in [20], in [3], in [4], in experiment [6] and in experiment [7] was “inactive” each time. Also, the Potency result in experiment [8], in [9], in experiment [11], in experiment [12], in experiment [13] and in experiment [14] was “inactive” in each case. In addition, the Potency entry in [15], in experiment [17], in experiment [18] and in experiment [19] was “inactive” each time. Besides, the activity, negative = inhibition in experiment [2] (parasite line A) was -21.1%; in experiment [2] (parasite line B), -8.61%.
For the compound `C=C1/C(=C\C=C2/CCC[C@]3(C)[C@@H]([C@H](C)/C=C/[C@@H](O)C4CC4)CC[C@@H]23)C[C@@H](O)C[C@@H]1O`, the Potency entry in experiment [1], in [20], in experiment [3], in experiment [4], in experiment [5] and in experiment [6] was “inactive” throughout. The Potency entry in experiment [7], in experiment [8], in [10], in experiment [11], in experiment [12] and in experiment [13] was “inactive” in each case. Further, the Potency result in experiment [14], in experiment [15], in experiment [16], in [17], in [18] and in experiment [19] was “inactive” throughout. Also, the activity, negative = inhibition in [2] (parasite line A) was -4.72%; in experiment [2] (parasite line B), -23.6%.
Regarding `CC1OC(OC2C(O)CC(OC3C(O)CC(OC4CCC5(C)C(CCC6C5CCC5(C)C(C7=CC(=O)OC7)CCC65O)C4)OC3C)OC2C)CC(O)C1O` (centres undefined), the Potency entry in experiment [1], in experiment [20], in [3], in experiment [4], in experiment [5] and in experiment [6] was “inactive” each time. For the same compound, the Potency entry in experiment [7], in [8], in experiment [9], in experiment [10], in experiment [11] and in [12] was “inactive” throughout. The Potency entry in experiment [13], in [14], in experiment [16], in experiment [17], in experiment [18] and in [19] was “inactive” in each case. Also, the activity, negative = inhibition was 1.31% in experiment [2] (parasite line A) and 5.82% in experiment [2] (parasite line B).
With `C[C@]12CC[C@@H]3c4ccc(O)cc4CC[C@H]3[C@@H]1CCC2OC(=O)CCC1CCCC1` (some centres undefined), the Potency entry in experiment [1], in [20], in experiment [3], in experiment [4], in experiment [5] and in [6] was “inactive” throughout. In addition, the Potency result in experiment [7], in [8], in experiment [9], in [10], in [12] and in experiment [13] was “inactive” throughout. The Potency result in experiment [14], in experiment [16], in experiment [17], in experiment [18] and in experiment [19] was “inactive” each time. Further, the activity, negative = inhibition is -2.55% in [2] (parasite line A) and -17% in experiment [2] (parasite line B).
Take `C[C@H](CN1c2ccccc2Sc2cccnc21)N(C)C`: the Potency entry in [1], in experiment [20], in experiment [8], in experiment [16] and in [17] was “inactive” throughout. Besides, the figures for the activity, negative = inhibition in experiment [2] (parasite line A) and in experiment [2] (parasite line B) were -16.9% and -1.99%, respectively. Also, the Potency was 11.2 µM (active) in experiment [3]; 10 µM (active) in [6]; 11.2 µM (active) in experiment [7]; 4.47 µM (active) in experiment [11]; 11.2 µM (active) in experiment [14]; 4.47 µM (active) in experiment [15]. Also, the Potency in experiment [19] was 11.2 µM (active).
Take `CC1=C(c2ccc(NN=C(C#N)C#N)cc2)NNC(=O)C1`: the Potency result in [1], in experiment [3], in [4], in experiment [5], in [6] and in experiment [7] was “inactive” throughout. Also, the Potency entry in experiment [8], in experiment [9], in [10], in [11], in experiment [12] and in experiment [13] was “inactive” each time. For the same compound, the Potency entry in experiment [14], in experiment [15], in experiment [16], in experiment [17], in [18] and in [19] was “inactive” each time. The Potency in experiment [20] is 14.4 µM (active). Moreover, the activity, negative = inhibition was -7.66% in experiment [2] (parasite line A) and 20.7% in experiment [2] (parasite line B).
On to `CC(C)(C)NC[C@H](O)CSc1nc(-c2ccc(C(N)=O)s2)cs1`, for which the Potency result in experiment [1], in experiment [20], in experiment [3], in experiment [4], in experiment [5] and in [6] was “inactive” in each case. For the same compound, the Potency entry in [7], in [8], in [9], in [10], in experiment [11] and in experiment [12] was “inactive” each time. Moreover, the Potency entry in experiment [13], in experiment [14], in [15], in experiment [16], in experiment [17] and in experiment [18] was “inactive” throughout. Further, the Potency entry in experiment [19] was “inactive”. Also, the activity, negative = inhibition in [2] (parasite line A) was -8.78%; in experiment [2] (parasite line B), -3.22%.
For `C#C[C@]1(O)CC[C@H]2[C@H]3[C@H](CC[C@@]21C)C1=C(CC(=O)CC1)C[C@@H]3C`, the Potency result in experiment [1], in [20], in experiment [3], in experiment [4], in [5] and in experiment [6] was “inactive” each time. The Potency result in [7], in [8], in [9], in [10], in experiment [11] and in experiment [12] was “inactive” each time. The Potency entry in [13], in [14], in experiment [15], in experiment [16], in experiment [17] and in experiment [18] was “inactive” in each case. In experiment [19], the Potency entry is “inactive”. Besides, the activity, negative = inhibition in [2] (parasite line A) is -14.8%; in experiment [2] (parasite line B), -21.9%.
For the compound `C/C=C1/NN(CCCN2CCN(c3cccc(Cl)c3)CC2)C(=O)N1CCOc1ccccc1`, the Potency result in experiment [1], in experiment [20], in experiment [3], in experiment [4], in experiment [5] and in experiment [6] was “inactive” in each case. The Potency result in [7], in [8], in experiment [9], in experiment [10], in experiment [11] and in experiment [12] was “inactive” in each case. The Potency entry in experiment [13], in experiment [14], in [16], in [17], in experiment [18] and in experiment [19] was “inactive” in each case. Moreover, the activity, negative = inhibition in experiment [2] (parasite line A) is -8.67%; in experiment [2] (parasite line B), 7.5%.
As for `CC1=C[C@@H](O)CC(C)(C)[C@@H]1/C=C/C(C)=C/C=C/C(C)=C/C=C/C=C(C)/C=C/C=C(C)/C=C/C1=C(C)C[C@H](O)CC1(C)C`, the Potency result in experiment [1], in experiment [20], in [3], in experiment [4], in experiment [5] and in [6] was “inactive” in each case. Also, the Potency entry in experiment [7], in experiment [8], in experiment [10], in experiment [11], in experiment [12] and in experiment [13] was “inactive” in each case. The Potency result in experiment [14] was “inactive”. In addition, the activity, negative = inhibition in experiment [2] (parasite line A) was -23.3%. Further, the Potency was 12.6 µM (active) in experiment [15] and 11.2 µM (active) in experiment [19].

These data come from PubChem BioAssay (NCATS).
